# Data from PubChem BioAssay.
# The source made the active and inactive calls.
# Columns and labels:
# [1] = compound effects on differentiated 3T3-L1 adipocyte viability – cell-based, 3T3-L1 adipocytes, calcein-AM fluorescence, 48 h, basal, profiling panel (AID 1163); settings: 3T3-L1 adipocytes viability, higher = more signal
# [2] = compound effects on hepatocellular carcinoma cell viability – HepG2, calcein-AM fluorescence, 48 h, basal, profiling panel (AID 1164); settings: higher = more signal
# [3] = compound effects on multiple myeloma cell viability – MM1S, calcein-AM fluorescence, 48 h, basal, profiling panel (AID 1165); settings: higher = more signal;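 further: viability of MM1S multiple myeloma cells under basal unstimulated conditions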
# [4] = calcein-AM signal in unstimulated myeloma cells – cell-based, calcein-AM fluorescence, 48 h, PK04 Diversity Set, profiling panel (AID 1166); settings: RPMI8226 myeloma viability, higher = more signal;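 further: cells grown under basal conditions without added stimulus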
# [5] = JC-1 mitochondrial signal, unstimulated HepG2 cells – cell-based, JC-1 fluorescence, 24 h, 100 nL compound, profiling panel (AID 1167); settings: HepG2 mitochondrial potential, higher = more signal
# [6] = JC-1 mitochondrial signal, unstimulated adipocytes – cell-based, JC-1 fluorescence, 3T3-L1 adipocytes, 24 h, 100 nL compound, profiling panel (AID 1168); settings: JC-1 mitochondrial fluorescence, higher = more signal, called active from +8 up or from −8 down
# [7] = JC-1 mitochondrial signal, unstimulated myeloma cells – cell-based, JC-1 fluorescence, RPMI8226, 24 h, 100 nL compound, profiling panel (AID 1169); settings: JC-1 mitochondrial potential fluorescence, higher = more signal
# [8] = JC-1 mitochondrial signal, unstimulated MM1S myeloma – cell-based, JC-1 fluorescence, 24 h, 100 nL compound, profiling panel (AID 1170); settings: MM1S mitochondrial potential, higher = more signal
# [9] = resazurin metabolic signal in A549 cells – cell-based, resazurin fluorescence, 24 h, PK04 Diversity Set, profiling panel (AID 1171); settings: A549 viability, higher = more signal, called active from +8 up or from −8 down
# [10] = resazurin metabolic signal in HepG2 cells – cell-based, resazurin fluorescence, 24 h, PK04 Diversity Set, profiling panel (AID 1172); settings: HepG2 viability, higher = more signal
# [11] = budding yeast growth changes without added modifier – OD600, strain BY4716, 24 h, basal condition, primary screen (AID 1173); settings: S. cerevisiae BY4716 growth, OD600, 24 h; higher = more signal, called active from +8 up or from −8 down
# [12] = viability profiling in MM1S myeloma cells – cell-based, resazurin fluorescence, basal, 24 h, PK04 Diversity Set, profiling panel (AID 1174); settings: higher = more signal, called active from +8 up or from −8 down
# [13] = target: Dihydroorotate dehydrogenase (quinone), mitochondrial (Plasmodium falciparum (isolate 3D7)) (UniProt Q08210); experiment: inhibition of P. falciparum DHODH – biochemical, C-terminal His tag, absorbance 600 nm, primary screen (AID 1175); settings: PfDHODH enzyme, DCIP absorbance 600 nm; higher = more signal, called active from +8 up or from −8 down;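 further: recombinant parasite enzyme with a five histidine tag at its C terminus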
# Chain of Dihydroorotate dehydrogenase (quinone), mitochondrial (Plasmodium falciparum (isolate 3D7)) (Q08210 whole entry, looked up): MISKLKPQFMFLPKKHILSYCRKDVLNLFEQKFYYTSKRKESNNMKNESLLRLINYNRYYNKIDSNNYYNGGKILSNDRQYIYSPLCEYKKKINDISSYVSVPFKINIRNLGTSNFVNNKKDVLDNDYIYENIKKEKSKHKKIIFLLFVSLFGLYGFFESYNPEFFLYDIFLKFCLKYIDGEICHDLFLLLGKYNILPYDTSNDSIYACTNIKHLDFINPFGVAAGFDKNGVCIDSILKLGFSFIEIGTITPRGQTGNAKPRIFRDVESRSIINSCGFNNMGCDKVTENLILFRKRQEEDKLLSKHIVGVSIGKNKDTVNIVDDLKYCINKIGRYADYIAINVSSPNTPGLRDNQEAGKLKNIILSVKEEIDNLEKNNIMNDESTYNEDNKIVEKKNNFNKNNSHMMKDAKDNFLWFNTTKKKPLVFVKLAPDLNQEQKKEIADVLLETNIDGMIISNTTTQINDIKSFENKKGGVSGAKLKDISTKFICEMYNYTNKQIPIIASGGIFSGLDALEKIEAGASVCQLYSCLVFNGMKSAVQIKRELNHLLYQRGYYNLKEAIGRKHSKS
# [14] = growth modulation of vineyard yeast isolate – strain RM11-1a, OD600, basal, 24 h, primary screen (AID 1177);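 further: cultures grown under basal conditions with no added stressor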; settings: S. cerevisiae RM11-1a growth, OD600, 24 h; higher = more signal, called active from +8 up or from −8 down
# [15] = growth of efflux-deficient E. coli DRC39 – strain DRC39, OD650, 24 h, E. coli filamentation inducers, primary screen (AID 1178);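 further: growth measured as culture turbidity by optical density at 650 nm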; settings: E. coli DRC39 acrAB, higher = more signal, called active from +8 up or from −8 down
# [16] = growth of efflux-deficient E. coli DRC39 – strain DRC39, OD650, 48 h, E. coli filamentation inducers, primary screen (AID 1179);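 further: screen aims at cell division blockers that make cells filament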; settings: E. coli DRC39 delta-acrAB growth, higher = more signal, called active from +8 up or from −8 down
# [17] = viability profiling in RPMI8226 myeloma cells – cell-based, resazurin fluorescence, basal, 24 h, PK04 Diversity Set, profiling panel (AID 1180); settings: higher = more signal;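 further: RPMI8826 multiple myeloma cell line at 5000 cells per well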
# [18] = target: E3 ubiquitin-protein ligase XIAP (Homo sapiens) (UniProt P98170); experiment: small molecules binding XIAP protein – biophysical, small-molecule microarray, fluorescence 635 nm, primary screen (AID 1181); settings: higher = more signal;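 further: score merges 667 nm emission and signal to noise over triplicate slides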
# Chain of E3 ubiquitin-protein ligase XIAP (Homo sapiens) (P98170 whole entry, looked up, the tested form may be a part): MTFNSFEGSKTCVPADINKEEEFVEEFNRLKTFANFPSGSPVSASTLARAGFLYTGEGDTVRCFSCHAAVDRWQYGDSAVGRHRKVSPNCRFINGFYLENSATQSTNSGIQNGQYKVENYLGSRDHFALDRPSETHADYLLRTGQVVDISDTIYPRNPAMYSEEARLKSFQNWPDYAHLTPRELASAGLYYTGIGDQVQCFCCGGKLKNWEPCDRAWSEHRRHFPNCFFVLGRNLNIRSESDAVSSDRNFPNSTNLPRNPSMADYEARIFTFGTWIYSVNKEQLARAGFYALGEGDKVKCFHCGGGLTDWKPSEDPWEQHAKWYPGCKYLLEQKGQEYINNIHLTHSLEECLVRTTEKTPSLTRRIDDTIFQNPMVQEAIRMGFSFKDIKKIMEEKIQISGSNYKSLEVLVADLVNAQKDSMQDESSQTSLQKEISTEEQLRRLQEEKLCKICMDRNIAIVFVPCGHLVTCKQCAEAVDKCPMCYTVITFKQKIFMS
# [19] = test system: XIP peptide (Xip251-270) binding; experiment: XIP fragment 251-270 binding compounds – biochemical, small-molecule microarray, fluorescence 635/667 nm, 0.1 µg/mL protein, primary screen (AID 1182); settings: fluorescent protein binding, 635 nm, higher = more signal, called active from +8 up or from −8 down
# XIP peptide (Xip251-270) = experiment: compounds binding XIP fragment 251-270 – biochemical, small-molecule microarray, fluorescence 635/667 nm, 0.5 µg/mL protein, primary screen (AID 1183); settings: fluorescence 635 nm, higher = more signal
smiles,measurement,setting,value
CCCCCN1CC=CC23O[C@@H]4/C=C\CCC(C)OC(=O)C4[C@H]2C(=O)N(CCCO)[C@@H]3C1=O (stereo not given in full),z-score,[1],1.42
same,z-score,[2],0.495
same,z-score,[3],-1.25
same,z-score,[4],0.279
same,z-score,[5],0.197
same,z-score,[6],0.399 (inactive)
same,z-score,[7],0.318
same,z-score,[8],0.962
same,z-score,[9],0.427 (inactive)
same,z-score,[10],0.605
same,z-score,[11],-1.26 (inactive)
same,z-score,[12],1.5 (inactive)
same,composite z-score,[13],0.564 (inactive)
same,z-score,[14],-0.599 (inactive)
same,z-score,[15],1.54 (inactive)
same,z-score,[16],1.11 (inactive)
same,z-score,[17],1.4
same,composite z-score,[18],-0.0351
same,composite z-score,[19],0.156 (inactive)
same,composite z-score,XIP peptide (Xip251-270),-0.827
C=C(COC)/C(=C/C[C@H](OC(C)=O)c1ccc(CO)o1)c1cnc2ccccc2c1,z-score,[1],0.788
same,z-score,[2],-0.957
same,z-score,[3],-1.42
same,z-score,[4],-0.182
same,z-score,[5],0.117
same,z-score,[6],0.411 (inactive)
same,z-score,[7],0.624
same,z-score,[8],-0.271
same,z-score,[9],0.445 (inactive)
same,z-score,[10],0.441
same,z-score,[11],-1.24 (inactive)
same,z-score,[12],1.04 (inactive)
same,composite z-score,[13],-7.31 (inactive)
same,z-score,[14],-0.819 (inactive)
same,z-score,[15],1.48 (inactive)
same,z-score,[16],0.383 (inactive)
same,z-score,[17],0.981
same,composite z-score,[18],0.292
same,composite z-score,[19],1.5 (inactive)
same,composite z-score,XIP peptide (Xip251-270),0.807
CN1C=C(C(=O)OCCS(C)(=O)=O)C(C(=O)OCCS(C)(=O)=O)=CC(CCCO)=CC1c1cccs1 (stereo not given),z-score,[1],0.778
same,z-score,[2],0.615
same,z-score,[3],0.175
same,z-score,[4],-0.249
same,z-score,[5],1.9
same,z-score,[6],1.93 (inactive)
same,z-score,[7],0.0813
same,z-score,[8],0.885
same,z-score,[9],0.776 (inactive)
same,z-score,[10],0.666
same,z-score,[11],-3.06 (inactive)
same,z-score,[12],1.07 (inactive)
same,composite z-score,[13],-4.08 (inactive)
same,z-score,[14],-1.01 (inactive)
same,z-score,[15],1.26 (inactive)
same,z-score,[16],0.676 (inactive)
same,z-score,[17],0.602
same,composite z-score,[18],0.0374
same,composite z-score,[19],-0.64 (inactive)
same,composite z-score,XIP peptide (Xip251-270),-0.254
CCCCC(=C=CC[C@H](O)c1cccc(OCCO)c1)CCO,z-score,[1],1.07
same,z-score,[2],-0.693
same,z-score,[3],-1
same,z-score,[4],-0.257
same,z-score,[5],0.733
same,z-score,[6],0.439 (inactive)
same,z-score,[7],0.12
same,z-score,[8],-0.0531
same,z-score,[9],1.7 (inactive)
same,z-score,[10],0.529
same,z-score,[11],-1.41 (inactive)
same,z-score,[12],1.31 (inactive)
same,composite z-score,[13],-0.802 (inactive)
same,z-score,[14],-0.114 (inactive)
same,z-score,[15],1.3 (inactive)
same,z-score,[16],0.749 (inactive)
same,z-score,[17],0.837
same,composite z-score,[18],0.0458
same,composite z-score,[19],0.511 (inactive)
same,composite z-score,XIP peptide (Xip251-270),-0.97
CC(C)C[C@@H]1NC(=O)[C@@H]2C[C@H](C(=O)NCCCCCNC(=O)CS)[C@H](c3cccc(OCCO)c3)N2C1=O,z-score,[1],1.28
same,z-score,[2],-0.646
same,z-score,[3],-1
same,z-score,[4],0.134
same,z-score,[5],0.236
same,z-score,[6],0.321 (inactive)
same,z-score,[7],0.14
same,z-score,[8],0.072
same,z-score,[9],0.621 (inactive)
same,z-score,[10],0.474
same,z-score,[11],-0.928 (inactive)
same,z-score,[12],1.47 (inactive)
same,composite z-score,[13],-0.168 (inactive)
same,z-score,[14],-1.14 (inactive)
same,z-score,[15],0.186 (inactive)
same,z-score,[16],-0.115 (inactive)
same,z-score,[17],0.673
same,composite z-score,[18],-0.0351
same,composite z-score,[19],1.58 (inactive)
same,composite z-score,XIP peptide (Xip251-270),0.785
CC(C)N1C(=O)c2ccccc2[C@@H](C(=O)NCc2ccccc2)[C@@H]1c1ccc(CO)cc1,z-score,[1],1.05
same,z-score,[2],-0.179
same,z-score,[3],-0.601
same,z-score,[4],0.0541
same,z-score,[5],0.617
same,z-score,[6],-0.0455 (inactive)
same,z-score,[7],0.115
same,z-score,[8],-0.251
same,z-score,[9],1.05 (inactive)
same,z-score,[10],0.595
same,z-score,[11],0.25 (inactive)
same,z-score,[12],1.51 (inactive)
same,composite z-score,[13],0.578 (inactive)
same,z-score,[14],1.49 (inactive)
same,z-score,[15],0.541 (inactive)
same,z-score,[16],0.169 (inactive)
same,z-score,[17],1.01
same,composite z-score,[18],-0.0095
same,composite z-score,[19],0.482 (inactive)
same,composite z-score,XIP peptide (Xip251-270),-0.988
C/C=C/[C@@H](CCn1cc(CCO[Si](C(C)C)(C(C)C)C(C)C)nn1)[Si](C)(C)c1ccc(OC)cc1,z-score,[1],0.925
same,z-score,[2],0.359
same,z-score,[3],-1.17
same,z-score,[4],-1.21
same,z-score,[5],3.71
same,z-score,[6],1.12 (inactive)
same,z-score,[7],0.236
same,z-score,[8],2.03
same,z-score,[9],7.86 (inactive)
same,z-score,[10],4.46
same,z-score,[11],-2.21 (inactive)
same,z-score,[12],1.91 (inactive)
same,composite z-score,[13],-1.14 (inactive)
same,z-score,[14],-4 (inactive)
same,z-score,[15],2.42 (inactive)
same,z-score,[16],1.89 (inactive)
same,z-score,[17],5.22
same,composite z-score,[18],-0.169
same,composite z-score,[19],-0.411 (inactive)
same,composite z-score,XIP peptide (Xip251-270),-1.48
COCCCNC(=O)[C@@]1(C)c2ccccc2C(=O)N(Cc2cc(F)cc(C(F)(F)F)c2)[C@H]1c1ccc(CO)cc1,z-score,[1],0.604
same,z-score,[2],-0.176
same,z-score,[3],0.534
same,z-score,[4],-0.0765
same,z-score,[5],1.32
same,z-score,[6],0.0832 (inactive)
same,z-score,[7],-0.69
same,z-score,[8],0.659
same,z-score,[9],0.914 (inactive)
same,z-score,[10],-0.0724
same,z-score,[11],0.416 (inactive)
same,z-score,[12],1.09 (inactive)
same,composite z-score,[13],0.408 (inactive)
same,z-score,[14],1.35 (inactive)
same,z-score,[15],1.04 (inactive)
same,z-score,[16],0.359 (inactive)
same,z-score,[17],1.31
same,composite z-score,[18],2.62
same,composite z-score,[19],-0.268 (inactive)
same,composite z-score,XIP peptide (Xip251-270),-1.16
C=C(C1=CCN(S(=O)(=O)c2ccc(C)cc2)C1)[C@@H](OC(C)=O)[C@@H]1CCCN1S(=O)(=O)c1ccccc1[N+](=O)[O-],z-score,[1],1.9
same,z-score,[2],-3.37
same,z-score,[3],-3.21
same,z-score,[4],-4.14
same,z-score,[5],1.04
same,z-score,[6],0.496 (inactive)
same,z-score,[7],-1.21
same,z-score,[8],-2.86
same,z-score,[9],0.0974 (inactive)
same,z-score,[10],0.174
same,z-score,[11],-0.372 (inactive)
same,z-score,[12],-7.03 (inactive)
same,composite z-score,[13],1 (inactive)
same,z-score,[14],1.39 (inactive)
same,z-score,[15],2.93 (inactive)
same,z-score,[16],1.38 (inactive)
same,z-score,[17],-4.54
same,composite z-score,[18],-0.301
same,composite z-score,[19],0.698 (inactive)
same,composite z-score,XIP peptide (Xip251-270),-0.737
